Assay outcomes from PubChem BioAssay.
A selection: hits, their analogues and other compounds. The true share with any hit is near 3.1%.
PP1 counter: PP1-alpha phosphatase inhibitors, primary screen, counter-screen for PP5 inhibitor project, biochemical, fluorescence, OMFP substrate, single point | Serine/threonine-protein phosphatase PP1-alpha catalytic subunit (Homo sapiens), P62136 | purified PP1alpha | inhibition, % at 6.7 µM | 320,000 tested, 0.9% active | AID 2235, 2010;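 active means inhibition above the mean inhibition of all tested compounds plus 3 SD, computed separately for each screening campaign, cut at about 15% in these data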
Target sequence (P62136 whole entry, looked up): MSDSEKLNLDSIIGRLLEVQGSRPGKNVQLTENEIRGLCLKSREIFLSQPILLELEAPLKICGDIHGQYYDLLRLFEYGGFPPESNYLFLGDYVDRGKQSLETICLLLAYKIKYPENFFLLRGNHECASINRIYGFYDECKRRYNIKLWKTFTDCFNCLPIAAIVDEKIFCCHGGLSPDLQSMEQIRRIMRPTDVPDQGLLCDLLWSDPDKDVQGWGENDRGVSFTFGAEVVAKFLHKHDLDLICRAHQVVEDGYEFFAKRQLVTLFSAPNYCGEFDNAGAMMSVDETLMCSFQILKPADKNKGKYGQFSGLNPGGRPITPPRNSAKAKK
PP5 primary: PP5 phosphatase inhibitors, primary screen, biochemical, fluorescence; Serine/threonine-protein phosphatase 5 (Homo sapiens), P53041; 320,000 tested, 0.18% active; inhibition, % at 6.7 µM; AID 1987, 2009; purified PP5c, OMFP substrate fluorescence;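 active means inhibition above the campaign's mean inhibition across all tested compounds plus 3 SD, cut at about 9.5% in these data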
CSC inhib: cancer stem cell viability inhibitors, primary screen, luminescence. cancer stem cell-like cells viability. inhibition, % at 7.5 µM. 300,000 tested, 1.1% active. AID 2717, 2010; in the data active means inhibition above about 75%; tested in HMLE shEcad cells
SKKanGAS inh: S. pyogenes SKKanGAS growth inhibitors in kanamycin, primary screen, streptokinase expression inhibitor project, SKKanGAS strain, BacTiter-Glo luminescence. 300,000 tested, 1.3% active. 6 h. inhibition, % at 7.5 µM. AID 1662, 2009;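 active means mean replicate score, as percent of positive control median, at least 50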;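 further: strain carries kanamycin resistance gene driven by streptokinase promoter and grows in 40 µg/ml kanamycin; loss of luminescence reflects streptokinase promoter inhibition or plain growth inhibition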
Beta apoptosis: inhibitors of cytokine-induced beta cell apoptosis, primary screen, luminescence. INS-1E cytokine-induced death, ATP luminescence, 48 h; percent of positive-control rescue, neutral wells zero. protection from apoptosis, % (test concentration not listed). 300,000 tested, 0.8% active. AID 435005, 2010;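 active means Every replicate reaches about 75%, or at least half do and their mean reaches it too, limit read from the data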;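 further: higher means more ATP so stronger rescue from cytokine killing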
Each line names hits and unclear results; the compound was inactive in the other large screens.

CC1=NN(c2ccccc2)C(=O)C1C=Nc1ccc(N(C)C)cc1 (stereo not given)	CSC inhib 86
CC(=O)Nc1ccc(-c2csc(NC(=O)c3ccc(C)o3)n2)cc1	none
COc1ccc(NC(=S)NC(=O)C2CCC2)cc1	none
COc1ccc(C(=O)NCC(=O)OCCCOC(=O)CNC(=O)c2ccc(OC)c(OC)c2)cc1OC	SKKanGAS inh 50 (no result: Beta apoptosis)
CC(C)c1ccc2c(c1)CCC1C(C)(CN)CCCC21C (stereo not given)	CSC inhib 116
CCc1ccc(S(=O)(=O)/N=C2/C=C(Sc3ncn[nH]3)C(=O)c3ccccc32)cc1	CSC inhib 104, Beta apoptosis 127 (no result: SKKanGAS inh)
COc1cccc(NC(=O)CCCCCN2C(=O)[C@@H]3Cc4ccccc4CN3C2=O)c1	none
CC(C)(C)OC(=O)C[C@@H]1C/C=C\C[C@@H](CC(=O)N[C@@H](CO)Cc2ccccc2)C(=O)N2CCC[C@@H]2COC1=O	none (no result: PP1 counter, PP5 primary, SKKanGAS inh)
O=[N+]([O-])c1cc(S(=O)(=O)Nc2ccccc2)ccc1N1CCN(c2ccc(O)cc2)CC1	CSC inhib 76.6
CN1CCN(CC(=O)c2ccccc2F)CC1	none
COc1ccc(OCC(=O)Nc2cccc3cccnc23)cc1	none
Cc1ccc(N2C(=O)CC(NNc3nc4ccccc4s3)C2=O)cc1C (stereo not given)	none
CCCCn1c(NC(C)=O)c(C#N)c2nc3ccccc3nc21	none
COc1ccc(N(CC(=O)N/N=C/c2ccccc2F)S(=O)(=O)c2ccccc2)cc1	none
CC(=O)c1ccc(N2CCN(S(=O)(=O)c3ccc4c(c3)CC(C)N4C(C)=O)CC2)cc1 (stereo not given)	Beta apoptosis 91
COc1cc(Cl)c(C)cc1NC(=S)NN	none
Oc1ccc(N=Nc2nc(-c3ccccc3)c(-c3ccccc3)[nH]2)cc1	CSC inhib 189
COc1cccc(NC(=O)c2nc(S(C)(=O)=O)ncc2Cl)c1	CSC inhib 113
O=C(Sc1cccc2cccnc12)c1ccccc1Br	SKKanGAS inh 67.1
Cc1cccc(NC2=C/C(=N/S(=O)(=O)c3cccs3)c3ccccc3C2=O)c1	CSC inhib 119, Beta apoptosis 105 (no result: SKKanGAS inh)
C/C(=N/Nc1nc(-c2ccccc2)cc(-c2ccc(F)cc2)n1)c1cccc(N)c1	Beta apoptosis 79
O=C(Nc1ccc(Cl)cc1)Nc1nnc(-c2ccncc2)s1	CSC inhib 91, Beta apoptosis 99
Fc1ccc(C2CC(c3ccco3)=NN2c2ccccc2)cc1 (stereo not given)	none
CCN(C(=O)CN1C(=O)NC(c2ccccc2)(c2ccc(C)c(C)c2)C1=O)C1CCS(=O)(=O)C1 (stereo not given)	none (no result: CSC inhib, SKKanGAS inh)
O=C(N/N=C/c1c(F)cccc1Cl)C(=O)N1CCCCCC1	none
COc1cc(NC(=O)C2CSC3(C)CCC(=O)N23)c(OC)cc1Cl (stereo not given)	none
COc1ccc(/C=N/OCC(=O)N2CC3(C)CC2CC(C)(C)C3)cc1 (stereo not given)	CSC inhib 110
COc1ccc(Cl)cc1Nc1nc(-c2sc(NC(=O)CC(C)C)nc2C)cs1	none
O=C1NCCC/C1=N/Nc1cc(F)ccc1F	none
CCc1c2c(nc3ccc(OC(=O)N4CCC(N5CCCCC5)CC4)cc13)-c1cc3c(c(=O)n1C2)COC(=O)[C@]3(O)CC	CSC inhib 89
O=C(Nc1ccncc1)c1cc(-c2cccc(Br)c2)nc2ccccc12	CSC inhib 106
CCc1noc(C)c1C(=O)OCC(=O)Nc1nc(-c2ccc(F)c(F)c2)cs1	none (no result: CSC inhib, SKKanGAS inh)
COC(=O)C1=C(C)N(Cc2ccccc2)C(=NCCc2c[nH]c3ccccc23)N[C@H]1c1ccccc1	none (no result: PP1 counter, PP5 primary, SKKanGAS inh)
Cc1cc(-c2c(C)[nH]n(-c3ccccc3)c2=O)n(-c2ccccc2)n1	none
O=C1N/C(=N\c2ccccn2)SC1Cc1ccc(Cl)cc1 (stereo not given)	SKKanGAS inh 50
Cc1nc(NC(=O)CC(C)C)sc1-c1csc(Nc2ccc(Cl)cc2Cl)n1	CSC inhib 80
O=C1NN(c2cccc(Br)c2)C(=O)/C1=C\c1ccccc1	CSC inhib 109
Cc1cc(CNC(=O)COC(=O)C2CC3CCCC(C2)C3=O)cc(C)c1O (stereo not given)	none (no result: PP1 counter, PP5 primary, SKKanGAS inh)
C=CCn1c(C)c(/C=C/c2cc[n+](C)cc2)c2ccccc21	Beta apoptosis 97
O=C1NC(=O)/C(=C\c2cn(CC(=O)N3CCOCC3)c3ccccc23)S1	none (no result: CSC inhib)
O=c1[nH]c(O)c(C=Nc2ccc(Cl)cc2Cl)c(=O)[nH]1	none (no result: PP1 counter, PP5 primary, CSC inhib, Beta apoptosis)
CC(NC(=O)CSc1ncccn1)c1ccc(Cl)cc1Cl (stereo not given)	none
Cc1cc(Cl)ccc1OCCCC(=O)NNC(=O)c1ccccc1O	SKKanGAS inh 101
FC(F)(F)c1cccc(NC(=S)Nc2ccc(Cl)cc2Cl)c1	SKKanGAS inh inconclusive
O=C(CCc1nnc2n(CCc3ccccc3)c(=O)c3ccccc3n12)NCCCN1CCCCC1	none
Cc1cc(C(=O)NC2CCCc3c2cnn3-c2cccc(C)c2C)n(C)n1 (stereo not given)	Beta apoptosis 112
O=C(O)c1cc(S(=O)(=O)Nc2ccc(OCc3ccccc3)cc2)ccc1Br	none
Cn1nccc1C(=O)N1CCN(c2ccccc2F)CC1	none
COC(=O)C1=C(C)N(Cc2ccccc2)C(=NCc2ccccc2)N[C@H]1c1ccccc1	none (no result: PP1 counter, PP5 primary, SKKanGAS inh)
COc1ccccc1Oc1coc2cc(OC(=O)N3CCOCC3)ccc2c1=O	none
CCCCCOc1ccc(OC(=O)c2ccncc2)cc1	CSC inhib 93
O=C1C(Nc2ccc(O)cc2)=C/C(=N/S(=O)(=O)c2cccs2)c2ccccc21	SKKanGAS inh 87 (no result: PP1 counter, PP5 primary, CSC inhib, Beta apoptosis)
CCC(NC(=O)CCc1c(C)c2cc3c(C)c(C)oc3cc2oc1=O)C(=O)N[C@@H](Cc1ccccc1)C(=O)O (stereo not given in full)	SKKanGAS inh 61
COc1ccc(-c2cc(N)n(S(=O)(=O)c3c(F)c(F)c(F)c(F)c3F)n2)cc1OC	Beta apoptosis 93
Cc1snc(S(=O)(=O)/C(C#N)=N\Nc2ccccc2)c1C#N	none
COc1cc(/C=C/C(=O)/C=C(O)/C=C/c2ccc(O)c(OC)c2)ccc1O	none (no result: SKKanGAS inh)
CC1CCCC(NC(=S)Nc2ccc(SC(F)F)cc2)C1C (stereo not given)	CSC inhib inconclusive, SKKanGAS inh 108
COc1ccc(O)c(-c2cc(-c3cccc(Br)c3)n[nH]2)c1	SKKanGAS inh 56
COc1ccc(N2CC(C(=O)N[C@H](C(=O)NC3CCCCC3)C(C)C)CC2=O)cc1 (stereo not given in full)	none
CN(c1ccccc1)S(=O)(=O)c1ccc(Cl)c(C(=O)Nc2ccncc2)c1	none (no result: SKKanGAS inh)
COc1cccc(-c2nc(-c3ccc(NC(=O)c4cccnc4)cc3)no2)c1	Beta apoptosis 114
O=C(COC(=O)C12CC3CC(CC(C3)C1)C2)Nc1ccc([N+](=O)[O-])cc1Cl	none
O=C(NC1CC1)c1ccc(CN(c2ccccc2)S(=O)(=O)c2ccccc2)cc1	none (no result: Beta apoptosis)
Cc1nc(NC(=O)c2ccco2)sc1-c1csc(Nc2ccc(Cl)cc2)n1	CSC inhib 91
Nc1[nH]n2c(=O)cc(-c3ccccc3)nc2c1N=Nc1ccc2c(c1)OCO2	SKKanGAS inh 56
C/C(=N\NC(=S)NC(C)C)c1ccccc1	none
COC(=O)c1cc(-c2cccs2)nn1-c1ccccc1	none
COc1cc(C=C(c2nc3ccccc3s2)c2nc3ccccc3s2)ccc1O	CSC inhib 93.6
